Here are results for 40 compounds from PubChem BioAssay (NCI).

About 83,000 compounds went through this panel and 20% of them were active in at least one assay; those are over-represented in the sample as a whole.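 Step 1: grow cells in 96-well plates. Step 2: add test compound at a single concentration. Step 3: incubate 48 h. Step 4: record percent growth.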 Calls of active or inactive are those of the source.

The subject of this assay is BT-549 breast. Description: NCI-60 one-dose screen, 48 h (100 = growth as untreated, 0 = no growth, -100 = all killed). As to conditions: 10 µM unless noted. The method, then: Growth inhibition of the BT-549 human tumor cell line is measured as a screen for anti-cancer activity. Cells are grown in 96 well plates and exposed to the test compound for 48 hours. Compounds are tested at a single concentration, which is 10^-5 M for most compounds. The reported endpoint is percent growth (GI% or GIPRCNT), where numbers from 0 - 100% represent growth inhibition, and numbers from -100% - 0 represent cell death. For example, a value of 40 represents 60% growth inhibition. A value of 0 means no net growth occurred over the course of the experiment. A value of -40 indicates 40% of cells at the beginning of the experiment died by the end of the experiment. A value of -100 means all cells are dead at the end of the experiment.
NCI-60 Human Tumor Cell Lines Screen was performed using the standard one-dose NCI protocol, which is described in more detail at https://dtp.cancer.gov/discovery_development/nci-60/default.htm.
Compounds with GIPRCNT values below 10 were considered active. Activity score was based on GIPRCNT using the following formula: […]
Score is 0 for GIPRCNT values of 100 or above, 50 for GIPRCNT values of 0, and 100 for GIPRCNT values of -100.
In the case of `CCc1ccc(CCCC(=O)O)cc1`, the growth was 101% (inactive).
Then `O=C(Nc1ccccc1O)c1ccc(CNC(=O)c2sccc2Nc2ccnc(C(F)(F)F)c2)cc1`, with 59.5% (inactive); and `O=C(CN1C(=O)S/C(=C\C(Cl)=C\c2ccccc2)C1=O)NCCc1ccc(O)cc1`, with 22.1% (inactive).
Take `C=C(C)[C@@H]1CC[C@]2(CO)CC[C@]3(C)[C@H](CC[C@@H]4[C@@]5(C)CC[C@H](NCO)C(C)(C)[C@@H]5CC[C@]43C)[C@@H]12`: the growth was 74.3% (inactive).
Then `Cc1ccc2c(c1)=C/C(=C\c1cc(-c3ccccc3)oc1O)C(=O)N=2`, with 94.3% (inactive).
The figure for `Nc1cc(C(=O)NC[C@H]2CN(c3ccc(N4CCC(C(=O)O)CC4)cc3)C(=O)O2)ccc1Cl` is 104% (inactive).
Regarding `C=C1C(=O)O[C@H]2[C@H]1CC/C(COC(=O)c1cc3ccccc3s1)=C\CC[C@@]1(C)O[C@@H]21`, the growth is -59% (active).
In the case of `COc1ccc(C(=O)N2c3ccccc3Sc3ccccc32)c(OC)c1`, the growth was 16.9% (inactive).
The figure for `Fc1cccc(Oc2ccc(Nc3ncnc4ccc(OCCCN5CCOCC5)cc34)cc2Cl)c1` is 79% (inactive); for `CCNCCNc1cc(-c2ccc(C(F)(F)F)cc2)c(C#N)c2nc3ccccc3n12` it is -73.9% (active); for `Nc1nc(N)c(-c2ccc(Cl)c(Cl)c2)c(CBr)n1` it is 59.7% (inactive).
Then `C=CC(=O)N1CCN(c2cccc(Oc3nccc(Nc4nnc(-c5ccc(Br)cc5)s4)n3)c2)CC1`, with 67.1% (inactive); and `Cc1nc2sc(C(=O)Nc3cccc(Br)c3)c(N)c2cc1C(O)c1ccccc1` (stereo not given), with 53.7% (inactive).
On to `N=C(N)c1ccc(-c2ccc(-c3ccc(Cl)cc3Cl)s2)cc1`, for which the growth was 100% (inactive).
On to `O=S(=O)(Nc1cc(Cl)ccc1Cl)c1ccc(-c2cnc(C3CC3)o2)cc1`, for which the growth is 40.5% (inactive).
The figure for `N#CC1=C(N)Oc2c(sc3c(Br)cccc23)C1c1ccc(Cl)cc1` (stereo not given) is 41% (inactive); for `CC1CCN(CCOc2ccc(CNc3ccc4nc(CCC5CCCCC5)[nH]c4c3)cc2)CC1` it is 68.4% (inactive); for `COc1ccc(F)cc1/C=C/C(=O)/C=C(/C=C/c1cc(F)ccc1OC)OB(F)F` it is 33.7% (inactive).
The figure for `O=C1/C(=C/c2ccc([N+](=O)[O-])cc2)COc2ccc(O)cc21` is 95% (inactive).
The figure for `CC(C)C1=NOC(=O)C1=Cc1cn(-c2ccccc2)nc1-c1ccc(F)cc1` is 121% (inactive).
As to `CN(C)Cc1ccc(O)c(C(=O)O)c1`, the growth is 112% (inactive).
The figure for `O=C(Nc1nc(-c2ccc(Cl)cc2)nc2c1sc(=S)n2-c1ccccc1)C(F)(F)F` is 28.3% (inactive); for `CCN1C(=S)N(c2ccccc2)C2NC(=S)N(/N=C/C=C/c3ccccc3OC)C21` (stereo not given) it is 9.74% (active); for `CCCCCCCC[C@@H]1N[C@@H](C(=O)OC)Cc2c1[nH]c1ccccc21` it is 105% (inactive).
Then `Cc1ccc(C[P+](c2ccccc2)(c2ccccc2)c2ccccc2)cc1`, with 0.272% (active); and `Nc1ncc(-c2ccc3ncnc(Nc4cccc(Cl)c4)c3c2)cn1`, with 46.5% (inactive); and `CCOC(=O)c1cc(C(=O)c2cc(OC)c(OC)c(OC)c2)n2ncccc12`, with 37% (inactive).
Then `O=C(/C=C/c1ccco1)Nc1ncc(Cc2cccc(C(F)(F)F)c2)s1`, with 8.55% (active); and `CC(C)(Sc1cc(C(C)(C)C)c(O)c(C(C)(C)C)c1)Sc1cc(C(C)(C)C)c(OC(=O)CCCC(=O)O)c(C(C)(C)C)c1`, with 64.9% (inactive).
For `O=C1c2c(c3c4ccccc4[nH]c3c3ccc4ccccc4c23)C(=O)N1CCN1CCOCC1`, the growth was 69.8% (inactive).
The figure for `Cc1sc2nc(NCCc3c[nH]c4ccc(Cl)cc34)[nH]c(=O)c2c1C` is 74.2% (inactive).
The figure for `O=C1Nc2ccc(C(=O)O)cc2/C1=N/c1nnc(Sc2ccccc2)s1` is 123% (inactive); for `CCCCNC(=O)CC1=C(C)/C(=C/c2[nH]c(-c3ccc[nH]3)cc2OC)N=C1C` it is 41.7% (inactive).
The figure for `Nc1[nH]n2cc(-c3ccccc3)nc2c1N=Nc1ccc(S(N)(=O)=O)cc1` is 59.5% (inactive).
With `CCC(=C(c1ccc(OCCN2CCCCC2)cc1)c1ccc(OCCN2CCCCC2)cc1)c1ccc(Cl)cc1`, the growth is -91.7% (active).
The figure for `CSc1nc2ccccc2cc1/C=C1/C=C(c2ccccc2)NC1=O` is 77.4% (inactive); for `COc1ccc(C(O)c2cc3c(N)c(C(=O)Nc4cccc(Br)c4)sc3nc2C)cc1` (stereo not given) it is 3.53% (active); for `Cc1cc(=O)oc2cc(OCc3nn4c(Nc5nc6ccccc6s5)c(-c5ccccc5)nc4s3)ccc12` it is 92.6% (inactive).
As for `CC/C(=C(/c1ccc(Cl)cc1)c1ccc(OCCN2CCCCC2)cc1)c1ccc(OC)cc1`, the growth is 78.2% (inactive).
Then `CCCC/C=C/[C@@H]1C[C@H]1CCO`, with 96.8% (inactive).
